Laboratory results: PubChem BioAssay (NCI)
This is part of a sample that, as a whole, favours compounds with a hit. Of some 83,000 tested, about 20% had one in any assay.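 How to read the values: 0–100, growth inhibition (40 = 60% inhibited); 0, no net growth; -100 to 0, cell death (-40 = 40% of starting cells died; -100 = all dead).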 Active and inactive are the calls of the source. How the source made its calls: active means growth percent below 10; inactive means the rest.

Key:
Experiment in all cases: NCI-60 one-dose screen, 48 h (100 = growth as untreated, 0 = no growth, -100 = all killed)
Details in all cases: 10 µM unless noted
[1] = system: NCI-H23 lung
[2] = system: NCI-H226 lung
[3] = system: HOP-62 NSCLC
[4] = system: NCI-H460 lung
[5] = system: HOP-92 NSCLC
[6] = system: NCI-H522 lung
[7] = system: A549/ATCC NSCLC
[8] = system: 786-0 renal
[9] = system: COLO 205 colon
[10] = system: DU-145 prostate
[11] = system: MALME-3M melanoma
[12] = system: MDA-MB-231 breast
[13] = system: RXF 393 renal
[14] = system: SF-268 CNS
[15] = system: SF-295 CNS
[16] = system: SF-539 CNS
[17] = system: UACC-257 melanoma
[18] = system: M14 melanoma
[19] = system: K-562 leukemia

Measured: growth

CN1C(=O)C2(SCC(C(=O)NCc3ccccc3)N2C(=O)C2CCCCC2)c2ccccc21 (stereo not drawn)
inactive: [1] 91% | [2] 84.3% | [3] 98.2% | [4] 96% | [5] 86.3% | [6] 75.4% | [7] 93.6% | [8] 101% | [9] 95.3% | [10] 98% | [11] 94.1% | [12] 117% | [13] 119% | [14] 83.3% | [15] 100% | [16] 123% | [17] 106% | [18] 87.3%

O=C(C(=O)c1ccc2c(c1)OCO2)c1ccc2c(c1)OCO2
inactive: [1] 111% | [2] 99.9% | [3] 101% | [4] 96.6% | [5] 101% | [6] 102% | [7] 99.1% | [8] 109% | [9] 109% | [10] 111% | [19] 108% | [11] 104% | [12] 100% | [13] 105% | [14] 99% | [15] 120% | [16] 114% | [17] 87.8% | [18] 101%

COc1cc(-c2nn(-c3ccc(C)cc3)cc2C(=O)O)ccc1O
inactive: [1] 89.1% | [2] 102% | [3] 88.2% | [4] 104% | [5] 97.7% | [6] 79.5% | [7] 107% | [8] 101% | [9] 112% | [10] 109% | [11] 90% | [12] 91.7% | [13] 125% | [14] 90.4% | [15] 97.9% | [16] 101% | [17] 105% | [18] 96.8%

CCCCCCN(CCCCCC)CCC(O)c1ccc2ccccc2c1 (stereo not drawn)
active: [5] 2.35%
inactive: [1] 45.3% | [2] 79.2% | [3] 101% | [4] 51.5% | [6] 60.2% | [7] 74.5% | [8] 54.1% | [9] 39.5% | [10] 74.3% | [19] 27.9% | [11] 68.5% | [12] 42.4% | [13] 46.7% | [14] 73.3% | [15] 52.5% | [16] 61.9% | [17] 85.3% | [18] 50.2%

NC(=O)c1cc(Cl)ccc1NC(=O)/C=C/c1ccccc1
active: [6] 4.73% | [9] -43.3% | [10] -0.745% | [13] -11.1% | [16] -6.33%
inactive: [1] 60.3% | [2] 63.6% | [3] 84.9% | [4] 12.1% | [5] 58.7% | [7] 17.8% | [8] 56.8% | [19] 11.6% | [11] 67% | [12] 39.2% | [14] 46.1% | [17] 46.2% | [18] 28.1%

Oc1ccccc1-c1nnc(CNc2ccc(Cl)cc2)o1
inactive: [1] 34.8% | [2] 30.1% | [3] 25.7% | [5] 52.5% | [6] 25.9% | [7] 20.9% | [8] 36.7% | [9] 14.8% | [10] 35.5% | [19] 13.1% | [11] 44% | [12] 46.9% | [13] 37% | [14] 27.4% | [15] 40.6% | [16] 26.7% | [17] 12.4% | [18] 10.8%
active: [4] 7.25%

C=C1C(=O)O[C@H]2[C@H]1CC/C(C=Nc1ccc(C(F)(F)F)cc1N)=C\CC[C@@]1(C)O[C@@H]21
inactive: [1] 12.4% | [2] 42.5% | [3] 47.6% | [4] 15.3% | [5] 27% | [7] 59.7% | [8] 25% | [10] 17.4% | [14] 23.7% | [15] 45.4% | [17] 13%
active: [6] -56.6% | [9] -74.3% | [11] -13.3% | [12] -26.4% | [13] -35.5% | [16] -7.2% | [18] 5.33%

O=C(/C=C/c1ccccc1)c1ccc(O)c(CN2CCN(c3cc4c(cc3F)c(=O)c(C(=O)O)cn4C3CC3)CC2)c1
inactive: [1] 34.4% | [2] 40.4% | [3] 25.1% | [4] 34.7% | [7] 17.6% | [8] 23.9% | [9] 89.8% | [10] 31.3% | [19] 16.7% | [11] 18.9% | [12] 33.3% | [13] 17.4% | [14] 28.1% | [16] 10.3% | [17] 31.7% | [18] 27.9%
active: [5] -5.65% | [6] 1.49% | [15] 4.62%
